The text below walks through data of the OligoGym collection.
Note: reference of the scale not given here.

For one experiment, the target named is PPM1E. As to the kind of experiment: pooled miR-30 sensor sort-seq; sequence = guide strand. The settings on record: shRNA.
For TTTTAGATTGAAAACACTGTAC, the sensor-assay potency score (higher = more potent) came out at 0.00481.

In turn, TAGATTGAAAACACTGTACTTT showed a sensor-assay potency score (higher = more potent) of 0.776.

As for TAGTTCAACAGCTTGGCCCTTT, the sensor-assay potency score (higher = more potent) is 0.206.

TTTCTCACAAGCATAACCTGGG: the sensor-assay potency score (higher = more potent) came to 0.732.

TTTGGATTAAACCTGAATCTGT displayed a sensor-assay potency score (higher = more potent) of -0.682.

In turn, TTACATTTAAGAATTGAGCCAT registered a sensor-assay potency score (higher = more potent) of 0.639.

As for TACAGCTTTGTTCATGTCCCTC, the sensor-assay potency score (higher = more potent) is -0.388.

In turn, TATATTTGTAGAGCTGCTGCAG returned a sensor-assay potency score (higher = more potent) of 0.13.

Turning to TATTTGTGTGAGATCTAGGTAG, the sensor-assay potency score (higher = more potent) was 0.201.

For the sequence TTGCTTTCTTTGGTGCACCAGG, the sensor-assay potency score (higher = more potent) is -0.843.

TAAAACTTTGGATTAAACCTGA displayed a sensor-assay potency score (higher = more potent) of -0.0256.

For TTGCTTGCTTCTATTTGTGTGA, the sensor-assay potency score (higher = more potent) is -0.309.

The target in the next experiment is PPM1F. Described as above. The note with it: shRNA.
As for TACCTCGCAGCATCCACGCCTC, the sensor-assay potency score (higher = more potent) was -0.377.

The sequence AACATCTGGTCGGTGCGCCGGA yielded a sensor-assay potency score (higher = more potent) of -0.815.

For TTAAATTATATGACACAACAGG, the sensor-assay potency score (higher = more potent) was -0.831.

Take ATATCTGTAAATATGAACCCAC: the sensor-assay potency score (higher = more potent) was -0.596.

Sequence TATGACACAACAGGTCATCTTG came in with a sensor-assay potency score (higher = more potent) of -0.621.

For the sequence TTTCCTGAGAAACATCTGGTCG, the sensor-assay potency score (higher = more potent) was -0.801.

In the case of TTATATGACACAACAGGTCATC, the sensor-assay potency score (higher = more potent) was -0.681.

TAAATTATATGACACAACAGGT: the sensor-assay potency score (higher = more potent) is -0.732.

AAGGTCTGTCTGTAGCAGCTGT yielded a sensor-assay potency score (higher = more potent) of -0.309.

TCAAACACAGCAAAGTAGGCGC had a sensor-assay potency score (higher = more potent) of -0.108.

Regarding TCTGTCTGTAGCAGCTGTGAAA, the sensor-assay potency score (higher = more potent) was -1.23.

As to TTCTGGTCTGTGTGGCTCCATC, the sensor-assay potency score (higher = more potent) was -1.7.

The target in the next experiment is PPM1J. Described as above. The note with it: shRNA.
Turning to TCTTTTTGTAGGCCCAGCCGGT, the sensor-assay potency score (higher = more potent) was -1.16.

For ACAGTCAGTAGTGACATCCCAC, the sensor-assay potency score (higher = more potent) was -0.629.

TTCACTGCCTAGCAGCTCTGGT returned a sensor-assay potency score (higher = more potent) of -0.516.

As to TAGATCACAACCAGTGCACAGC, the sensor-assay potency score (higher = more potent) was -0.65.

With AAGTATCTCTACCAGGTCCTTT, the sensor-assay potency score (higher = more potent) was -0.98.

TTCCGGACAATGATGGCCCTGC had a sensor-assay potency score (higher = more potent) of 0.189.

TAGCACATCATCTGGGCAGTGC showed a sensor-assay potency score (higher = more potent) of -0.403.

TAGCAGGTAGATCACAACCAGT: the sensor-assay potency score (higher = more potent) was -1.29.

In turn, TTGATGACCTCGGCGTAGCCTG gave a sensor-assay potency score (higher = more potent) of -0.901.

The sequence TTGGATATAGCGGACATCCCTT showed a sensor-assay potency score (higher = more potent) of -0.328.

In the case of TCGATCTTTTTGTAGGCCCAGC, the sensor-assay potency score (higher = more potent) is -1.4.

As for TACTCCTGTAACACTCCTCCGA, the sensor-assay potency score (higher = more potent) was -0.279.

The target in a further experiment is PPP1R13B. Described as above. The settings on record: shRNA.
The sequence TTCCTTGGCAACCAACATCTGC came in with a sensor-assay potency score (higher = more potent) of -1.09.

In turn, TTACATTTCTCTGAGTTCGTTG displayed a sensor-assay potency score (higher = more potent) of -0.0932.

For the sequence TTCTACAACATCTCGACAGGTT, the sensor-assay potency score (higher = more potent) was determined as 0.568.

Take TTCACTGATTCGCTTGTCCATC: the sensor-assay potency score (higher = more potent) was -0.504.
